Test system in the first experiment: not listed separately
In words: small molecules captured by biotinylated probe aFGF10 – biochemical, small-molecule microarray, fluorescence 635/667, stem cell growth factor project, primary screen (AID 1071).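 Note: score merges 667 nm spot intensity and signal to noise from triplicate slides.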 Particulars: higher = more signal.
Consider `O=C1NCC(=O)N2[C@@H]1C[C@@H](C(=O)O)[C@H]2c1cccc(OCCO)c1`, for which the composite z-score was found to be 0.935.

Compound `COCCOC(=O)N1C(=O)[C@@]2(c3cc(C#CC4(O)CCCCCC4)ccc31)[C@H](c1ccc(O)cc1)N1[C@H](c3ccccc3)[C@H](c3ccccc3)OC(=O)[C@H]1[C@@H]2C(=O)Nc1nc2ccccc2s1` had a composite z-score of 0.769.

Take `COCCOC(=O)N1C(=O)[C@@]2(c3cc(C#CCNC(N)=O)ccc31)[C@H](C(=O)NC[C@H](O)c1ccccc1)[C@H]1C(=O)O[C@H](c3ccccc3)[C@H](c3ccccc3)N1[C@@H]2c1ccccc1OCCO`: the composite z-score stood at 0.745.

Take `O=C(NCc1ccccc1)[C@@]1(CCS(=O)(=O)c2ccccc2)N=C(c2ccc(OCCCO)cc2)O[C@H]1c1ccccc1`: the composite z-score was 0.488.

The target of another experiment is Neurogenic locus notch homolog protein 2 (Homo sapiens) (UniProt Q04721). The experiment can be described thus: small molecules binding Notch2 protein – biochemical, small-molecule microarray, 635 nm fluorescence, stem cell growth factors, primary screen (AID 1073). Particulars: higher = more signal.
Sequence of Neurogenic locus notch homolog protein 2 (Homo sapiens) (Q04721 whole entry, looked up): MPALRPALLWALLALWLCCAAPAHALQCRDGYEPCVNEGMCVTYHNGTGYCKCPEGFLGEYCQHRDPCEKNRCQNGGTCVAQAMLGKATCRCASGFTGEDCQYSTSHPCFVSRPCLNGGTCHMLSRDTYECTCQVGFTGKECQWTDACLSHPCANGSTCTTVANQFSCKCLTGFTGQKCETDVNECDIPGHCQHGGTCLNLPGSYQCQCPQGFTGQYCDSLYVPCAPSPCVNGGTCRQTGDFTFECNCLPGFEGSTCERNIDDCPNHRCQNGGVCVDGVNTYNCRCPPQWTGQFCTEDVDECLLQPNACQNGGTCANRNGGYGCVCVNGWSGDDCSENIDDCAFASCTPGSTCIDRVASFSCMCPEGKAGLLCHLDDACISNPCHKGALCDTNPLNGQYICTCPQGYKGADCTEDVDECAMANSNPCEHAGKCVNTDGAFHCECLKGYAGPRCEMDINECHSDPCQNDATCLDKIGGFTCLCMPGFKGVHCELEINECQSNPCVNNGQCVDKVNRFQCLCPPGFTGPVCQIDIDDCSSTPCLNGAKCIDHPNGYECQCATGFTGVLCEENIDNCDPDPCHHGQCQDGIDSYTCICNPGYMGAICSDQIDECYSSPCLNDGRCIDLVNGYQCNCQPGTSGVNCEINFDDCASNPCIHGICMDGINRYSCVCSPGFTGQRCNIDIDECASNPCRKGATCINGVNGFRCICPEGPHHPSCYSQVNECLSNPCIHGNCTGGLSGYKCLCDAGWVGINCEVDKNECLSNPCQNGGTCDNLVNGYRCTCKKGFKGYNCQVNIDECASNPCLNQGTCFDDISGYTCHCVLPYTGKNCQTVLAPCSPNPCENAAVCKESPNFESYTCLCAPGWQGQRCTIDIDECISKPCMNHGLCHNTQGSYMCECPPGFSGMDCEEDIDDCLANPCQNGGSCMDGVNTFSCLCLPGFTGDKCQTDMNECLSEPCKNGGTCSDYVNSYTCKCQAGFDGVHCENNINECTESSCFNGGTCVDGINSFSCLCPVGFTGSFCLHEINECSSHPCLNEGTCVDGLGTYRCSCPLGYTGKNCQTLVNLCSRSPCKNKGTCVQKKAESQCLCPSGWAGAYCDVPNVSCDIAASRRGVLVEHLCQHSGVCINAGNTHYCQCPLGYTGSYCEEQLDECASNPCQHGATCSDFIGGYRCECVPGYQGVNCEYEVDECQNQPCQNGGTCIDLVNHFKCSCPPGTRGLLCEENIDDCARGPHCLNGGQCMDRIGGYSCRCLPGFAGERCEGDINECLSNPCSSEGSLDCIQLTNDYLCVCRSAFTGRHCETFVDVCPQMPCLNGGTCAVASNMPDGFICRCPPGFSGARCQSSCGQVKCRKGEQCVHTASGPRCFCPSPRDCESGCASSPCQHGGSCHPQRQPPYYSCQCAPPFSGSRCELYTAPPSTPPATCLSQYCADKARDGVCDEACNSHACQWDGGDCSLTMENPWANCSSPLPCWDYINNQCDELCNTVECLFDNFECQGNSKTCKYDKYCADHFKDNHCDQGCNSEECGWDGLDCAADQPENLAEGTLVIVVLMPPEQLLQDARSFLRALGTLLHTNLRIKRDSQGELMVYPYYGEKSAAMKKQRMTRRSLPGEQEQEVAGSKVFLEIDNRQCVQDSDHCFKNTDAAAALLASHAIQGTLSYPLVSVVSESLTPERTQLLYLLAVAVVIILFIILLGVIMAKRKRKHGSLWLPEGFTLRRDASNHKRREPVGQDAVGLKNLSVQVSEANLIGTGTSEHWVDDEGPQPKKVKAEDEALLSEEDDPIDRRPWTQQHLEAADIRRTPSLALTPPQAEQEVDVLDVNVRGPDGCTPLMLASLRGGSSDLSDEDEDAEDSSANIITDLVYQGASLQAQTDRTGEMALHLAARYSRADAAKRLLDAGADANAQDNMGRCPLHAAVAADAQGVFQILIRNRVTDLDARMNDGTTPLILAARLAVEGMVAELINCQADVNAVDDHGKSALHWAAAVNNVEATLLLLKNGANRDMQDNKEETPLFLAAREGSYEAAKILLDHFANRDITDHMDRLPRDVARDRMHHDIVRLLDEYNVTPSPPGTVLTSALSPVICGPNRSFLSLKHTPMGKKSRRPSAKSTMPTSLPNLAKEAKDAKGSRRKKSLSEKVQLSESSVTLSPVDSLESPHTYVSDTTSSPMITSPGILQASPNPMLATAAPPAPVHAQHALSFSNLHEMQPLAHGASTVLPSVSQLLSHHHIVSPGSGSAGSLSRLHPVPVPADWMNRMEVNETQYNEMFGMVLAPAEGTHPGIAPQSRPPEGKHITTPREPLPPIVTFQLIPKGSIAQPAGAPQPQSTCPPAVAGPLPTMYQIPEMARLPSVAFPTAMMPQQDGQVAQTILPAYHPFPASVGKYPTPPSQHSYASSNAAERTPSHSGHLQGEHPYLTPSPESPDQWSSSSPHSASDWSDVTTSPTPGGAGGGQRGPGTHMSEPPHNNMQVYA
Compound `CN1C(=O)C2C=CC(C(O)c3cc(C(F)(F)F)cc(C(F)(F)F)c3)N(N3CCCCC3)C2C1=O` (centres undefined) returned a composite z-score of 1.41.

The compound `CC(C)[C@@H](CO)NC(=O)[C@H]1[C@@H](c2ccccc2)N(c2ccccc2)O[C@@H]1C` came in with a composite z-score of -0.208.

In the case of `COc1cc2c(cc1O)C(C1CC1)N(Cc1cc3c(cc1Br)OCO3)CC2` (centres undefined), the composite z-score is -0.695.

As to `C=CCNC(=O)[C@H]1[C@@H]2C(=O)O[C@@H](c3ccccc3)[C@@H](c3ccccc3)N2[C@@H](c2ccccc2OCCO)[C@]12C(=O)Nc1ccc(C#CC3=CCCCC3)cc12`, the composite z-score worked out at 1.04.

`O=C1C2C=CC(C(O)c3ccc(F)cc3)N(Nc3ccccc3F)C2C(=O)N1c1ccccc1` (centres undefined): the composite z-score was determined as 1.16.

`COc1cc(OC)c(C(O)C2C=CC3C(=O)NC(=O)C3N2Nc2ccc(Cl)cc2Cl)cc1Br` (centres undefined): the composite z-score stood at 1.61.

For the compound `COc1cc2c(cc1O)C=[N+](Cc1cccc(OC(F)(F)F)c1)CC2`, the composite z-score is 0.457.

On to `COc1ccc([Si](C)(C)[C@H]2[C@H](CC(=O)N3Cc4ccccc4C[C@H]3CO)O[C@@]3(C(=O)N(Cc4ccc(N5CCC5=O)cc4)c4ccccc43)[C@@H]2C)cc1`, for which the composite z-score was found to be 0.198.

Compound `Cc1ccc(S[C@]2(C(=O)NCCN3CCOCC3)CC(=O)N(Cc3ccccc3)[C@@H]2c2ccc(CO)cc2I)cc1` displayed a composite z-score of -1.51.

In turn, `COCCOC(=O)N1C(=O)[C@@]2(c3cc(C#Cc4ccc(OC)cc4)ccc31)[C@H](C(N)=O)[C@H]1C(=O)O[C@H](c3ccccc3)[C@H](c3ccccc3)N1[C@@H]2c1ccccc1OCCO` showed a composite z-score of 1.53.

Compound `[N-]=[N+]=NCc1ccccc1C[C@]1(C(=O)NCC(O)CO)N=C(c2ccc(OCCCO)cc2)O[C@H]1c1ccccc1` (some centres undefined) yielded a composite z-score of -0.316.

Compound `C#CCN(Cc1ccccc1Br)C(/C=C/c1ccccc1)CO` (centres undefined) registered a composite z-score of -0.619.

Turning to `C#CCN(CC=C(C)C)[C@H](CO)c1ccccc1`, the composite z-score is 0.204.

`COc1ccc([Si](C)(C)[C@H]2[C@H](CCO)O[C@@]3(C(=O)N(Cc4ccc(N5C(=O)COc6ccccc65)cc4)c4ccccc43)[C@@H]2C)cc1`: the composite z-score is -0.24.

Take `CO[C@H]1O[C@H](CO)[C@@H](OC(=O)Nc2ccc(Br)cc2)[C@H](OC(=O)c2cc3ccccc3[nH]2)[C@H]1OC(=O)c1cc2ccccc2[nH]1`: the composite z-score came out at 0.606.

Consider `CN1C(=O)C2C=CC(C(O)c3ccccc3)N(Nc3ccccc3)C2C1=O` (centres undefined), for which the composite z-score was -0.0125.

`COC(=O)[C@@]1(Cc2ccc(F)cc2)[C@H]2c3cc(C(=O)N4CCCC4)n(Cc4ccc(C)o4)c3C[C@H]2CN1C(=O)c1ccccc1` yielded a composite z-score of 1.53.

`CCCCC(=C=CC[C@@H](O)c1ccccc1OCCO)CCO` gave a composite z-score of -0.333.

As to `CC(=O)N1Cc2ccccc2C[C@@]2(COC(c3ccc(OCCCO)cc3)=N2)C1=O`, the composite z-score turned out to be 1.18.

As to `C[C@]1(C(=O)NC2CC2)c2ccccc2C(=O)N(Cc2cc(C(F)(F)F)cc(C(F)(F)F)c2)[C@H]1c1ccc(CO)cc1`, the composite z-score turned out to be 1.26.

For the compound `CCCC[C@@H]1C[C@H]1[C@@H](NC(=O)c1ccco1)c1ccc(C(=O)OC)cc1`, the composite z-score was -0.253.

On to `C[C@@]1([C@@H](NC(=O)c2ccccc2)c2ccc(-c3ccccc3)cc2)C[C@H]1C1CCCCC1`, for which the composite z-score came to 1.16.

On to `COCCOC(=O)N1C(=O)[C@@]2(c3cc(C#CC4=CCCCC4)ccc31)[C@H](c1ccc(O)cc1)N1[C@H](c3ccccc3)[C@H](c3ccccc3)OC(=O)[C@H]1[C@@H]2C(N)=O`, for which the composite z-score stood at 0.592.

With `O=C1C2C=CC(C(O)C(c3ccccc3)c3ccccc3)N(n3cnnc3)C2C(=O)N1Cc1ccccc1` (centres undefined), the composite z-score is 0.492.

Turning to `CN(C)CCCC[C@@H]1NC(=O)[C@H]2C[C@@H](C(=O)NCCCCCNC(=O)CS)[C@@H](c3cccc(OCCO)c3)N2C1=O`, the composite z-score was -0.21.

Take `O=C(O)[C@@]1(CCS(=O)(=O)c2ccccc2)COC(c2ccc(OCCCO)cc2)=N1`: the composite z-score was -0.243.

Regarding `[N-]=[N+]=NCc1ccccc1[C@@H]1OC(c2ccc(OCCCO)cc2)=N[C@]1(Cc1ccccc1N=[N+]=[N-])C(=O)N1CCOCC1`, the composite z-score was 1.66.

Regarding `CC(C)N1C(=O)[C@@]2(Cc3ccccc31)c1ccccc1C(=O)N(C1CCCCC1)[C@H]2c1ccc(CO)cc1`, the composite z-score stood at 0.184.

Compound `CCOC(=O)[C@H]1C/C=C/C[C@H](C(=O)OCC)C(=O)O[C@H]2[C@@H](OC)O[C@H](CO)[C@@H](OC(=O)Nc3ccc(C#N)cc3)[C@@H]2OC1=O` showed a composite z-score of -0.194.

Take `COc1ccc(C(O)C2C=CC3C(=O)N(c4ccccc4)C(=O)C3N2Nc2ccccc2F)cc1OCc1ccccc1` (centres undefined): the composite z-score came out at 1.65.

In the case of `CN(C)C(=O)[C@]1(Cc2ccccc2CN=[N+]=[N-])N=C(c2ccc(OCCCO)cc2)O[C@@H]1c1ccccc1CN=[N+]=[N-]`, the composite z-score turned out to be 1.43.

`O=C1NCC(=O)N2[C@@H]1C[C@@H](C(=O)O)[C@H]2c1cccc(OCCO)c1` registered a composite z-score of 1.82.

For `COCCOC(=O)N1C(=O)[C@@]2(c3cc(C#CC4(O)CCCCCC4)ccc31)[C@H](c1ccc(O)cc1)N1[C@H](c3ccccc3)[C@H](c3ccccc3)OC(=O)[C@H]1[C@@H]2C(=O)Nc1nc2ccccc2s1`, the composite z-score is 1.15.

Compound `COCCOC(=O)N1C(=O)[C@@]2(c3cc(C#CCNC(N)=O)ccc31)[C@H](C(=O)NC[C@H](O)c1ccccc1)[C@H]1C(=O)O[C@H](c3ccccc3)[C@H](c3ccccc3)N1[C@@H]2c1ccccc1OCCO` returned a composite z-score of 1.11.

For `O=C(NCc1ccccc1)[C@@]1(CCS(=O)(=O)c2ccccc2)N=C(c2ccc(OCCCO)cc2)O[C@H]1c1ccccc1`, the composite z-score was found to be 1.56.

Source of the values: PubChem BioAssay.
